These results are taken from PubChem BioAssay AID1531 (NMMLSC, 2009).

Molecules are shown by their SMILES. In all, about 290,000 compounds went through this assay and about 3,300 (1.1%) were called active. For the sample, actives were picked, then their nearest neighbours and some compounds at random. Values without a mark were called inactive. No stated cut-off is given here; in the data, active means binding response below about 67% or above about 130%; inconclusive means no clear call, values can overlap the other calls; inactive means in between.

This assay deals with Mitogen-activated protein kinase kinase kinase 2 (Homo sapiens) (UniProt Q9Y2U5). Put plainly: wildtype MEKK2 PB1-MEK5 interaction, increase or decrease – biochemical, multiplex bead flow cytometry, Alexa488-MEK5, primary screen (AID 1531). The note with it: Alexa488-MEK5 binding to MEKK2 WT, at 10 µM, actives lie on both sides. For orientation: In flow cytometry, cells or beads pass a laser one at a time.
`C#CCOc1ccc(/C=C2/C(=O)ON=C2C)cc1OCC`: the binding response (% of control) was 107%.
On to `Cc1c(C)n(Cc2ccc(Cl)cc2)c2ccc(C(=O)NCCCN3CCOCC3)cc12`, for which the binding response (% of control) was 138% (active).
Next, `Cc1ccc(-c2nc3ccccc3[nH]2)cc1NC(=O)c1sc2ccccc2c1Cl`: 98%; `CN1C(=O)/C(=C/c2ccc(C(=O)NC3CCCC3)cc2)Oc2ccccc21`: 99%.
Regarding `COCC1CCN(C(=O)CCc2nnc(C3(c4ccc(Cl)cc4)CCC3)o2)C1` (configuration not stated), the binding response (% of control) was 103%.
As for `COc1ccc(CN2[C@@H](CC(=O)O)c3cc(F)ccc3S2(=O)=O)cc1`, the binding response (% of control) was 84%.
Regarding `Cc1ccc(CC2CC(=O)N(c3cc(C)ccc3C)C2=O)cc1` (configuration not stated), the binding response (% of control) was 101%.
Turning to `Cc1c(C)c(C)c(S(=O)(=O)N2CCC3(CC2)OCCO3)c(C)c1C`, the binding response (% of control) was 108%.
Next, `Cc1ccccc1C(OCC(O)CN1CCCCC1CCO)c1ccccc1` (configuration not stated): 121%.
Regarding `OC(COc1cccc2ccccc12)CN1CCN(c2ccccn2)CC1` (configuration not stated), the binding response (% of control) is 105%.
As for `COc1ccccc1C(=O)Nc1ccnn1C1CCN(Cc2cnn(C)c2)CC1`, the binding response (% of control) is 88%.
As for `CC(=O)Nc1ccc(S(=O)(=O)Nc2nccc(/C=C/c3ccccc3F)n2)cc1`, the binding response (% of control) was -6% (active).
Under `OCC1(CCOc2ccccc2)CCN(Cc2cn[nH]c2-c2ccccc2)CC1` stands 94%; under `CCCCN1C(N)=NC[C@@H]1CC1CCCCC1`, 119%.
In the case of `Cc1cc([N+](=O)[O-])ccc1NC(=O)c1ccc(NC(=O)C(C)C)cc1`, the binding response (% of control) was 101%.
Next, `Cc1ccc(Sc2cc(C(=O)c3ccccc3C(=O)O)ccc2[N+](=O)[O-])cc1`: 95%; `CCCCOc1ccc(C(=O)NCc2ccncc2)cc1`: 111%; `O=C(Nc1nc2ccc([N+](=O)[O-])cc2s1)c1ccc(S(=O)(=O)N2CCCc3ccccc32)cc1`: 91%.
`COc1cccc(CC2(CO)CCN(Cc3cnc(-c4cccc(C)c4)nc3)CC2)c1`: the binding response (% of control) was 98%.
Next, `CCOC(=O)N1CCC(NC(=O)CCc2ccccc2)CC1`: 107%.
For the compound `Cc1ccc(C(C)C)cc1OCC(=O)Nc1ccccc1N1CCCC1`, the binding response (% of control) was 100%.
Under `Cc1c(CCOC(=O)c2cc([N+](=O)[O-])ccc2Cl)sc[n+]1CCCCS(=O)(=O)[O-]` stands 97%; under `O=C(NCc1ccccc1Cl)NC(=O)c1csc([N+](=O)[O-])c1`, -14% [inhibitor] (active); under `COc1ccc(NC(=O)CN2C(=O)COc3ccc(S(=O)(=O)N4CCOCC4)cc32)cc1`, 97%.
For `CCOc1ccc(NC(=O)NNC(=O)c2ccc(Cl)cc2Cl)cc1`, the binding response (% of control) was 96%.
For the compound `Cc1ccc(CNC(=O)c2ccc3c(c2)S(=O)(=O)c2ccccc2C3=O)cc1`, the binding response (% of control) was 111%.
Consider `O=C1/C(=C\c2cccnc2)CN(Cc2ccccc2)C/C1=C\c1cccnc1`, for which the binding response (% of control) was 119%.
Next, `CCCCn1c(SCC(=O)NCCc2ccc(OC)c(OC)c2)nc2c1c(=O)n(C)c(=O)n2C`: -4% [inhibitor] (active); `O=C(Nc1cn(-c2ccccc2)nc1-c1ccccc1)c1ccccc1`: 96%.
For the compound `COc1cccc(CNC(=O)Cc2csc(Nc3nc(=S)[nH]c4ccccc34)n2)c1`, the binding response (% of control) was 90%.
Regarding `CCN1/C(=C\c2ccc3ccccc3[n+]2CC)Sc2cc(C)ccc21`, the binding response (% of control) was 20% [inhibitor] (active).
With `CCOc1ccc(C(=O)NCCCN2CCCC2=O)cc1`, the binding response (% of control) is 112%.
For `Nc1nc(Nc2ccccc2)nc(NCCO)c1[N+](=O)[O-]`, the binding response (% of control) was 98%.
Take `Cc1ccc(NS(=O)(=O)c2cc3c(cc2C)NC(=O)CO3)cc1`: the binding response (% of control) is 98%.
Under `CC(=O)[C@@]12O[C@@H]1C[C@H]1[C@@H]3CC[C@H]4C[C@@H](O)CC[C@]4(C)[C@H]3CC[C@@]12C` stands 107%; under `COCCNC(=O)CSc1nc2sccc2c(=O)n1-c1ccccc1`, 101%.
Regarding `CS(=O)(=O)N(CC(=O)N1CCN(Cc2ccccc2)CC1)c1ccc2c(c1)OCCO2`, the binding response (% of control) is 103%.
Next, `O=C(Nc1ccc2ccccc2c1)Nc1ccc2snnc2c1`: 158% (active); `Cc1ccc(SCC(=O)NNC(=O)c2ccc(S(C)(=O)=O)cc2)cc1`: 102%.
Consider `Cc1cccc(NC(=O)c2cc([N+](=O)[O-])ccc2N2CCN(C)CC2)c1`, for which the binding response (% of control) is 101%.
On to `Cc1ccc2c(C)c(C(=O)N(C)Cc3ccncn3)oc2c1C`, for which the binding response (% of control) was 98%.
For `CCc1ccc(-c2cc3c(=O)n(CC(=O)NCCCN4CCN(Cc5ccccc5)CC4)nc(C)n3n2)cc1`, the binding response (% of control) was 141% (active).
Regarding `Cc1cccc(-c2ncc(CN3CCC(CO)(CCCc4ccccc4)CC3)cn2)c1`, the binding response (% of control) was 163% (active).
In the case of `COc1ccc(NC(=O)Cn2nnc(C(=O)NCCc3ccc(OC)c(OC)c3)c2N)cc1`, the binding response (% of control) was 2% [inhibitor] (active).
In the case of `CC1(OC(=O)CCc2ccccc2)C(=O)C=C2C=C(c3ccc(C#N)cc3)N(CCc3ccccn3)C=C2C1=O` (configuration not stated), the binding response (% of control) is 111%.
Next, `CCn1cc(CN2CCC(C(=O)Nc3cccc(-c4cccc(Cl)c4)c3)CC2)cn1`: 160% (active); `N=c1c2c(-c3ccccc3)c(-c3ccccc3)oc2ncn1Cc1ccco1`: 92%.
